Only some compounds are listed: those with a hit (about 19% of all), similar ones and a draw of the others.
TDP1 cell CPT = DT40-hTDP1 cell growth loss with CPT | chicken DT40 Tdp1-/-;hTDP1 cells + 20 nM CPT, ATP luminescence, 48 h | Potency, µM (top dose mostly 46.2 µM), hits mostly inhibitors | 420,000 tested, 12% active; note: nearly all actives have a fitted effect of over 55% in size
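Chicken DT40 Tdp1-/- cells complemented with human TDP1, 400 cells/well, exposed to compounds plus 20 nM camptothecin for at least 48 h at 37 C; viability read as ATP content by CellTiter-Glo luminescence.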
Chronic BCR inh = blocks chronic active B-cell receptor signaling. Potency, µM (doses to about 46.1 µM), hits mostly inhibitors. ABC-DLBCL IkBa-CBG/CBR reporter, luminescence ratio, 4 h. 340,000 tested, 0.05% active; active = well fitted inhibition curve with a large enough effect in the signal ratio, with a control signal flat, not every such curve was filed as active; inconclusive = small, poorly fitted or top-dose-only effect, or effect the other way, or a change in a side signal; the % refers to the signal ratio
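TMD8 human ABC-DLBCL cells with doxycycline-inducible IκBα–green luciferase fusion and unfused red luciferase, in 0.5% FBS medium; compounds up to 46 uM, 4 h at 37C. Green/red luminescence ratio, filter-overlap corrected, fitted to concentration-response curves.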
TDP1 cell noCPT = qHTS for Inhibitors of human tyrosyl-DNA phosphodiesterase 1 (TDP1): qHTS in cells in absence of CPT; DT40 Tdp1-/- hTDP1 cells, no CPT, ATP luminescence, 48 h; Potency, µM (titrated, usually from 46.2 µM), actives largely listed as inhibitors; 420,000 tested, 15% active; note: nearly all actives have a fitted effect of over 55% in size
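Growth of hTDP1-complemented DT40 Tdp1-knockout cells is measured by ATP luminescence after at least 48 hr compound exposure at 37 °C, with DMSO substituting for the 20 nM CPT used in the parallel screen.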
SW480 rerep = inducers of DNA re-replication in SW480 colon cancer cells; SW480 DNA re-replication, Hoechst DNA content imaging, 48 h; Potency, µM (top dose mostly 46.1 µM), usual class: activators; 340,000 tested, 1.8% active; note: nearly all actives have a fitted effect of over 55% in size
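SW480 cells exposed to compounds for 48 hr at 37 C, 5% CO2, then Hoechst-stained 40 min. Nuclear DNA content imaged by fluorescence scanning (405 nm excitation, 500-530 nm emission); re-replication scored as increased high-intensity nuclei.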
IL1B secr inh = blocks inflammasome-driven IL-1 beta release | THP-1 LPS/ATP IL-1B secretion, AlphaLISA, 16 h; stronger effect = lower value | activity change, % at 57.5 µM | 360,000 tested, 4.7% active | AID 743279; in the data active = activity change below about -50%; inconclusive = mostly about -30% to -49%
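Secreted IL-1B measured by AlphaLISA bead assay after 16 h compound exposure of THP-1 cells; compounds (final up to 57.5 uM) added 1 h before LPS (250 ng/mL) and ATP (1.25 mM) stimulation; lower signal means less secretion.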
MCF10A rerep = induces DNA re-replication in MCF 10a normal breast cells; MCF 10A DNA re-replication, Hoechst nuclear intensity, 48 h; Potency, µM (highest dose often 46.1 µM), actives largely listed as activators; 350,000 tested, 2.9% active; AID 624296; note: nearly all actives have a fitted effect of over 50% in size
Hits are given with their value; 0 = inactive; ? = inconclusive; - = no result shown; [ ] = remark or other dose. Unless noted, calls come from the whole dose curve; as a rule, active = well fitted curve in the direction sought with a large enough effect; inconclusive = small, poorly fitted or top-dose-only effect, or another doubt; inactive = no such curve, though single readings can be large; an effect the other way counts as inactive or inconclusive.

SMILES	TDP1 cell CPT	Chronic BCR inh	TDP1 cell noCPT	SW480 rerep	IL1B secr inh	MCF10A rerep
C[C@H](CO)N1C[C@H](C)[C@@H](CN(C)C(=O)Nc2ccc(C(F)(F)F)cc2)Oc2c(NC(=O)Nc3ccc4c(c3)OCO4)cccc2C1=O	?	0	18µM	0	?	0
O=C(Nc1nccs1)c1ccccc1Br	0	0	0	0	0	0
CCc1cc(/C(Cc2ccccn2)=N\Nc2ccccc2)c(O)cc1O	?	0	0	0	-76	?
COc1cc(C(=O)Nc2ccc3nc(N4CCN(C)CC4)cc(C)c3c2)cc(OC)c1OC	?	?	?	?	0	0
C/C(=N\NC(=O)C1COc2ccccc2O1)c1ccccn1 (configuration not stated)	5.8µM	?	2.9µM	0	0	18µM
O=C(CN(c1ccc2c(c1)OCCO2)S(=O)(=O)c1ccccc1)NCc1ccc(Cl)cc1	?	?	?	0	0	?
Cc1ccc(-n2c(=O)c3cccnc3n2CC(=O)Nc2ccc(C)cc2Cl)cc1	?	-	13µM	-	-	-
CCOC(=O)N1CCN(C(=O)CSCC(=O)N=c2sc3cc(OC)ccc3n2C)CC1	?	-	?	0	0	0
CN(CC(=O)Nc1ccc(F)c(Cl)c1)S(=O)(=O)c1ccc2c(c1)n(C)c(=O)c(=O)n2C	?	0	?	0	0	0
O=P(c1ccccc1)(c1ccccc1)c1cc(S(=O)(=O)O)ccc1O	0	0	0	0	0	0
CN(Cc1ccc2c(c1)CN(C(=O)c1cccc(N(C)C)c1)CCO2)Cc1cc(C2CC2)n[nH]1	0[9.04 µM]	-	23µM	-	-	-
Cc1ccc(C2=CC(c3ccc(N(C)C)cc3)n3nnnc3N2)cc1 (configuration not stated)	18µM	0	21µM	?	0	23µM
COc1cccc(C(=O)/C=C/c2ccc(OCC#N)c(OC)c2)c1	20.6µM	?	13µM	23.1µM	-101.9	9.2µM
Cc1c(Cl)cccc1NC(=O)N1CCC(CN2CCOCC2)CC1	0	-	0	-	-	-
O=C(O)c1cccc2c1C(=O)c1ccccc1C2=O	0	0	0	0	0	0
Cc1cc(C)cc(NC(=O)Cn2c(=O)n(CCC(C)C)c(=O)c3cccnc32)c1	0	-	0	-	-	-
O=C(NCCS(=O)(=O)c1ccc(Br)cc1)c1ccc(Cl)cc1Cl	0	0	0	0	0	0
CC(C)(C)c1ccc(S(=O)(=O)N2CCC(c3ccncc3)CC2)cc1	13µM	?	8.2µM	-	-	-
CCCN(CCC)C(=O)c1c[nH]c2ccc(S(=O)(=O)N(C)c3ccc(Cl)cc3)cc2c1=O	?	0	?	-	-	-
COc1ccc(NC(=O)C(=O)NCCc2csc3nc(-c4ccccc4F)nn23)cc1OC	0	-	0	-	-	-
Cc1ccc(C(C(=O)NCC2CCCO2)N(C(=O)c2snc(C(N)=O)c2N)c2ccc(F)cc2)o1 (configuration not stated)	0	0	?	0	0	0
COc1cc(OC)cc(C(=O)Nc2ccccc2-c2nnn(CC(N)=O)n2)c1	0	0	0	0	0	0
CCc1cc(C(=O)NCC(c2ccco2)N2CCCCC2)sc1C (configuration not stated)	?	0	15µM	0	0	0
CCOc1ccc(Nc2nc(N3CCCC3)nc(N3CCN(c4ccc(OC)cc4)CC3)n2)cc1	?	0	16.4µM	0	0	0
CS(=O)(=O)Cc1ccc(C(=O)N2CCN(C(=O)c3cccs3)CC2)cc1	0	0	0	0	0	0
SMILES	TDP1 cell CPT	Chronic BCR inh	TDP1 cell noCPT	SW480 rerep	IL1B secr inh	MCF10A rerep
CCc1cc2c(COC(=O)c3c(C)noc3C)cc(=O)oc2cc1O	?	0	10µM	0	0	0
CCOc1ncccc1C(=O)NCCc1ccc(Cl)cc1	?	0	?	0	0	0
CCOc1cc(/C=C2\N=C(SC)SC2=O)cc([N+](=O)[O-])c1OC(C)=O	18µM	?	?	0	0	0
Cn1c(SCC(=O)N(C2CCCCC2)C2CCCCC2)nnc1-c1cccs1	?	?	16.4µM	?	0	13µM
N#C/C(=C\c1ccc(Cl)c([N+](=O)[O-])c1)c1ccccn1	20.6µM	0	20.6µM	?	-96.8	?
O=C(Nc1ccccc1)[C@@H]1CC=C[C@@H]2CCN(C3CC3)C(=O)[C@@H]21	0	-	0	-	-	-
CN(C)c1cccc(C(=O)NCCCSc2ccccc2)c1	?	0	0	0	0	0
CC/C(=N\N=C(/CC)c1ccccc1N)c1ccccc1N	29.1µM	-	23.1µM	0	0	0
CCOc1ccc(OCC)c(NC(=O)C2CCCN(c3nc(C)cc(C)n3)C2)c1 (configuration not stated)	23µM	0	21µM	0	0	?
COc1ccc(OC)c(S(=O)(=O)Nc2cc3c(cc2N2CCCC2)n(C)c(=O)c(=O)n3C)c1	21µM	0	23µM	?	0	0
C[C@H](CO)N1C[C@H](C)[C@@H](CN(C)S(=O)(=O)c2cccs2)Oc2ccc(NS(=O)(=O)c3ccccc3)cc2C1=O	?	?	?	0	0	0
N#Cc1c(NC(=O)c2cccnc2)sc2c1CCC2	23.1µM	?	?	16.4µM	0	5.8µM
COc1ccc(C(=O)/C=C/C(=O)N(CC(=O)NC2CCCCC2)Cc2cccs2)c(O)c1	1.6µM	?	3.3µM	?	-100	18µM
N#Cc1cc[n+](CC(=O)c2ccc(NC(=O)c3ccccc3)cc2)cc1	0	0	0	0	0	0
CC(=O)Nc1cccc(NC(=O)Cc2csc(COc3cccc(C)c3)n2)c1	15µM	-	21µM	-	-	-
Cc1ccc(C(=O)Nc2ccc(N3CCOCC3)c3nonc23)cc1[N+](=O)[O-]	?	0	?	0	0	0
CCN(CC)C(=O)CSc1nc(N)c2c3c(sc2n1)CC(C)CC3 (configuration not stated)	?	0	21µM	0	0	?
Cc1ccc(S(=O)(=O)Cc2ccccc2Cl)cc1	?	0	20.6µM	?	0	?
CC(=O)c1ccc(F)c(-c2cc(C)cc3c2OC(CNC(=O)c2csc(C)n2)C3)c1 (configuration not stated)	0[9.04 µM]	-	20.6µM	-	-	-
CCc1ccccc1N(C)C(=O)Cc1c(C(=O)O)c(C)cn1C	0	?	0	-	-	-
CCN(CC)c1ccc2nc3ccccc3[n+](CC)c2c1	5.17µM	?	1.84µM	3.66µM	-100.6	11.6µM
COc1ccc2cc(/C=N/NC(=O)CN(c3ccccc3C)S(=O)(=O)c3ccccc3)c(Cl)nc2c1	2.9µM	0	6.5µM	0	0	?
O=C(NCCCN1CCOCC1)c1ccc2ccccc2c1	0	0	?	0	0	0

Screening results as filed in PubChem BioAssay.
